Assay results from the supplement of paper PMC11732987, “Enantioselective OTUD7B fragment discovery through chemoproteomics screening and high-throughput optimisation” (Communications Chemistry, 2025).

Legend:
Assay in all cases: log2 ratio of Biotin-Ahx-Ub-VS probe labelling (fragment/DMSO); higher = less target engagement (more negative = stronger competition), active = hit call of the paper (q ≤ 0.05, log2 ratio ≤ -1)
Details in all cases: compound concentration: 200 uM; treatment time: 3 h
USP34 = USP34 (UniProt Q70CQ2)
Chain of USP34 (Q70CQ2 whole entry, the tested form may be a part): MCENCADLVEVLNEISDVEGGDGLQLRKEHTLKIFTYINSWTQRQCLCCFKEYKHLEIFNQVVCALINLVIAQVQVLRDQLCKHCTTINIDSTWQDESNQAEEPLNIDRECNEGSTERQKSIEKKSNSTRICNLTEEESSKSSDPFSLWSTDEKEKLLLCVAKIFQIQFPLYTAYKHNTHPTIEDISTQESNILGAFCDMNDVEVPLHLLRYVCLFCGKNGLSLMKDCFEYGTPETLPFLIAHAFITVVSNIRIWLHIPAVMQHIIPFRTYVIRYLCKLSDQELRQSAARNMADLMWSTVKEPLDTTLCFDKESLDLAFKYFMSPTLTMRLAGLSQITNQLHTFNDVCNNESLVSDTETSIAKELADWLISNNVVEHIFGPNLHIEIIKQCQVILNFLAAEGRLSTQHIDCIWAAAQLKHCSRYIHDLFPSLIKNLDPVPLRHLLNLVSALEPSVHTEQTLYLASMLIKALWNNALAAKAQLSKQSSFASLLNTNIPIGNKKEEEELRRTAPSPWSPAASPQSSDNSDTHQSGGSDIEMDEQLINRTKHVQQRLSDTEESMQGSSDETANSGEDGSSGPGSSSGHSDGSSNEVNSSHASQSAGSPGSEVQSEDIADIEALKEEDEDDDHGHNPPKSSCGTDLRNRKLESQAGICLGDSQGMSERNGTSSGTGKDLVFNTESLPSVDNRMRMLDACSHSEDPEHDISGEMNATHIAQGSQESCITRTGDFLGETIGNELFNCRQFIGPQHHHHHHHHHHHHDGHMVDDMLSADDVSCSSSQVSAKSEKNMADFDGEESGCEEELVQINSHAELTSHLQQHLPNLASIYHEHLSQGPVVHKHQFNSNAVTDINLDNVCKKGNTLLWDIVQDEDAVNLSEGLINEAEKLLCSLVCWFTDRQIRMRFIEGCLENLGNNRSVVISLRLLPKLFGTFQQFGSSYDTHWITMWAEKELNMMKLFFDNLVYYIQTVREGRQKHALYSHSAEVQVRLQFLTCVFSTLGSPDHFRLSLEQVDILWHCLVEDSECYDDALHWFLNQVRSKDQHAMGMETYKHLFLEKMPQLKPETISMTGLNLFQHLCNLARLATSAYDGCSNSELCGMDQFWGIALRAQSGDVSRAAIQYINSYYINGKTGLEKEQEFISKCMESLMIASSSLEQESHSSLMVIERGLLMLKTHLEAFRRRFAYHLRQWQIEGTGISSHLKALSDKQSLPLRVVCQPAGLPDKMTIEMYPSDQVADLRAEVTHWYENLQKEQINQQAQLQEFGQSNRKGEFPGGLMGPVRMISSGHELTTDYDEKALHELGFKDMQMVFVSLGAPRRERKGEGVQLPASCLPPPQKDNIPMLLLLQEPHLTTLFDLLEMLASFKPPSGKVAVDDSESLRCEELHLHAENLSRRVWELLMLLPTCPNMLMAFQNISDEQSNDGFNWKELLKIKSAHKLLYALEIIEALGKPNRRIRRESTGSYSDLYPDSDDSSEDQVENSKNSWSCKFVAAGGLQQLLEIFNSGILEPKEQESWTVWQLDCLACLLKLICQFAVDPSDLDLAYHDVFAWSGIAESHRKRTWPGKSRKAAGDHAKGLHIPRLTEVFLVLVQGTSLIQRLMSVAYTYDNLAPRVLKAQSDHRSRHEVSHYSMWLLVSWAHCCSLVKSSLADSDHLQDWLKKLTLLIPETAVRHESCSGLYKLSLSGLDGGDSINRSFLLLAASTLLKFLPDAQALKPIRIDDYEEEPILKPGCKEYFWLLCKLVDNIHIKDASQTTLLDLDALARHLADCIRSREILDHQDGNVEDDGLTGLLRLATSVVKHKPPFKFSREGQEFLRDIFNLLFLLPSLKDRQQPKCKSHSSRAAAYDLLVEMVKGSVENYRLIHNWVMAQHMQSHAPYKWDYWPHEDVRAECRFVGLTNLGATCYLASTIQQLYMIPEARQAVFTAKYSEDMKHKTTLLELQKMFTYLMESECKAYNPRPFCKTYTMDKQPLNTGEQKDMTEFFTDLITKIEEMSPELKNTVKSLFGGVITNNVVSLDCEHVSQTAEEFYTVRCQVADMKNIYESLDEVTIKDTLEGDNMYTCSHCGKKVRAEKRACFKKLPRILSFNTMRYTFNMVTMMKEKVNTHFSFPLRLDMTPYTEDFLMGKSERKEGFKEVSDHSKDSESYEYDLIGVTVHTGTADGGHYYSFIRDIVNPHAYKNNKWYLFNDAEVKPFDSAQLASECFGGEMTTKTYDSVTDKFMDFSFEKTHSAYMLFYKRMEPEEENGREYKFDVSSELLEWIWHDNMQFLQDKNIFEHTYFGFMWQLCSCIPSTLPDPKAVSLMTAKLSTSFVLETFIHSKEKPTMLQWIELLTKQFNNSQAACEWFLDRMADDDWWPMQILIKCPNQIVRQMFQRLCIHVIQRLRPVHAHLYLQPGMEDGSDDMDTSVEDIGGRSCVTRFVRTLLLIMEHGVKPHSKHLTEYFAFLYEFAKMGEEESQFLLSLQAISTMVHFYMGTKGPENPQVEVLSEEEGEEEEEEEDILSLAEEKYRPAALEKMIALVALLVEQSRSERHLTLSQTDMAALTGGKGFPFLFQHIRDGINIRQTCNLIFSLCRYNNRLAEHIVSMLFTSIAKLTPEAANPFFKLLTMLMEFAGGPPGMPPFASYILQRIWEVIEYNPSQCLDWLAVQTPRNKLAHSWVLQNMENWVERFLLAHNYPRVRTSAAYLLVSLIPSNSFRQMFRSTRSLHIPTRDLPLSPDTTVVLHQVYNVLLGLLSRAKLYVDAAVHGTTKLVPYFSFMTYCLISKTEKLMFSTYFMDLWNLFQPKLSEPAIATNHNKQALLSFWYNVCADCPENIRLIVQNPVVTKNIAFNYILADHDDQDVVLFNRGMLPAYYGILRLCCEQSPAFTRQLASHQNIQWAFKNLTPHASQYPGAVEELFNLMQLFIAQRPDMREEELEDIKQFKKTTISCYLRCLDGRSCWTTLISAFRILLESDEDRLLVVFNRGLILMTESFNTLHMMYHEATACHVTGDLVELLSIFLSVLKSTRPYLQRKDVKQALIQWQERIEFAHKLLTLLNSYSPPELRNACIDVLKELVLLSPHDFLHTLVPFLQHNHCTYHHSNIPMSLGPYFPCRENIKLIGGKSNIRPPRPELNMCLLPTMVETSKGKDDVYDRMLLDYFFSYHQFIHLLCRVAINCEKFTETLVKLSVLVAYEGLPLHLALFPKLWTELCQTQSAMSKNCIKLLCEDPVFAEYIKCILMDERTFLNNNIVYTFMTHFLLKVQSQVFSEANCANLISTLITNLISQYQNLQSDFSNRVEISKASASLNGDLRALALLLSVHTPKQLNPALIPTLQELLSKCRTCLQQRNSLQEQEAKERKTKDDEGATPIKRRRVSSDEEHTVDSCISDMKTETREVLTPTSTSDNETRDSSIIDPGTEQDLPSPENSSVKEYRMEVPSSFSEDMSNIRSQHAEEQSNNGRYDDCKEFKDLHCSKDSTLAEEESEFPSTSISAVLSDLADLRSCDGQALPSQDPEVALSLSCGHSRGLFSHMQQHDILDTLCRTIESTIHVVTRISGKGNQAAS
Summary of the method: (§1)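 HEK293T lysate, 495 µg per sample in Tris/CHAPS/IGEPAL buffer with protease inhibitors, was treated in triplicate with fragment at 200 µM or vehicle for 3 h and then with Biotin-Ahx-Ub-VS at 0.5 µM final for 1 h. Labelled DUBs were NeutrAvidin-enriched, digested with LysC and trypsin, and run by diaPASEF LC-MS/MS. Spectronaut label-free quantities were global-median-normalised, and values are average log2 fragment/vehicle ratios by unpaired t-test on proteins with ≥2 unique peptides.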

USP36 = target: T1, USP36 (UniProt Q9P275)
T1 sequence (whole entry): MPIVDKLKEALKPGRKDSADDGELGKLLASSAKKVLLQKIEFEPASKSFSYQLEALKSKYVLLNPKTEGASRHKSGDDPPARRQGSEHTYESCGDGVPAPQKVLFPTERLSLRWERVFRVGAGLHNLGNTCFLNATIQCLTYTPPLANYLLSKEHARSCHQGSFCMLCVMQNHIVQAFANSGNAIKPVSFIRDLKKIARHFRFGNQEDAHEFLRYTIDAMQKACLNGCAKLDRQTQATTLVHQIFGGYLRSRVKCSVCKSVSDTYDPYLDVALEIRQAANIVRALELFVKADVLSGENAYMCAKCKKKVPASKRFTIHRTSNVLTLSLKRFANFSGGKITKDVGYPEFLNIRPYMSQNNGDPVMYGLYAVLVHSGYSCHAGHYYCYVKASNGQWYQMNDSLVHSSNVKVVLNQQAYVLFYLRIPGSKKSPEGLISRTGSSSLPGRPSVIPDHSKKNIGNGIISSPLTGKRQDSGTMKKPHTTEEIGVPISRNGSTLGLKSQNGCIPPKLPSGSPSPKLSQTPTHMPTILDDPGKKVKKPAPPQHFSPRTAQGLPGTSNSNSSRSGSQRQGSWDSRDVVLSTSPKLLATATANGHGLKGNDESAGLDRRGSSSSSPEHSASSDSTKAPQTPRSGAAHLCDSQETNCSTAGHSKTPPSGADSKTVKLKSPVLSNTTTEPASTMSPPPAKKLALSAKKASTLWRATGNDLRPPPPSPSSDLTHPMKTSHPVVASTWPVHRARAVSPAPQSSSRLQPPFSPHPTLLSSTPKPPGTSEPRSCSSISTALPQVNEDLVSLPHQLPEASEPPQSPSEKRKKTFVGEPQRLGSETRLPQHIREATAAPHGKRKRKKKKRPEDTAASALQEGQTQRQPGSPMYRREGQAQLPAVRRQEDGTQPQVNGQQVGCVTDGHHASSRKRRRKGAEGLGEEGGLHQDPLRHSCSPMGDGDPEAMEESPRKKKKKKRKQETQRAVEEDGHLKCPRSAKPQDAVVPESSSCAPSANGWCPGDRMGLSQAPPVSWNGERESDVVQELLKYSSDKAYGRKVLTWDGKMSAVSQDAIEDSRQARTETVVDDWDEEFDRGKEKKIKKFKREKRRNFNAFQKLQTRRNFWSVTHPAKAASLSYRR
Summary of the method: as §1

USP38 = target: T2, USP38 (UniProt Q8NB14)
T2 sequence (whole entry): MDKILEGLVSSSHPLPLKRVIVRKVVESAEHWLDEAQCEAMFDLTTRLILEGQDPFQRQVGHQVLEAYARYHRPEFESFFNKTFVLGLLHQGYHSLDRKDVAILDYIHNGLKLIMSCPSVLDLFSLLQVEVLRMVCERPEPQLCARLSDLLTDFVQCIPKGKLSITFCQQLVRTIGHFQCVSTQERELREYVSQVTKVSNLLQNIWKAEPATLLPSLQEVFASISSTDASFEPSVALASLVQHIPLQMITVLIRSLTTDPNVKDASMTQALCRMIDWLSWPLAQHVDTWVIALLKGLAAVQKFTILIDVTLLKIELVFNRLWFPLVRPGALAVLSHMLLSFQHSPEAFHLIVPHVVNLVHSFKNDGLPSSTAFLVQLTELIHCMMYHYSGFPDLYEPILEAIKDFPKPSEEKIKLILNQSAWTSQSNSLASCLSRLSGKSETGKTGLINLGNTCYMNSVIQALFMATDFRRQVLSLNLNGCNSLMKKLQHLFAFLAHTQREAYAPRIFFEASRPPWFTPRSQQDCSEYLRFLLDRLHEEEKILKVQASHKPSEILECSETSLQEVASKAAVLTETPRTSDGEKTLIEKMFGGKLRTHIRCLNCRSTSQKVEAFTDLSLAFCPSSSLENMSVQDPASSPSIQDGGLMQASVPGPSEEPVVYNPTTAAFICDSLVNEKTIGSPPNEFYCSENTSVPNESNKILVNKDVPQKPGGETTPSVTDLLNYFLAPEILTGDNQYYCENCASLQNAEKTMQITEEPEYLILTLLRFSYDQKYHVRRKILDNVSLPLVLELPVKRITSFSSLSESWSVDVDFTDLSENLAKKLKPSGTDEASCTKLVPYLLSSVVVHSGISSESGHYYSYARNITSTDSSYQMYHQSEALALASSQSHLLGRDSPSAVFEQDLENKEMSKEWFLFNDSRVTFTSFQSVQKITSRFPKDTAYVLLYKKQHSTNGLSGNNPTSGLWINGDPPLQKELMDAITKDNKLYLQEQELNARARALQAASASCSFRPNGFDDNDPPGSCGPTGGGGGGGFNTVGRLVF
Summary of the method: as §1

USP39 = target: T3, USP39 (UniProt Q53GS9)
T3 sequence (whole entry): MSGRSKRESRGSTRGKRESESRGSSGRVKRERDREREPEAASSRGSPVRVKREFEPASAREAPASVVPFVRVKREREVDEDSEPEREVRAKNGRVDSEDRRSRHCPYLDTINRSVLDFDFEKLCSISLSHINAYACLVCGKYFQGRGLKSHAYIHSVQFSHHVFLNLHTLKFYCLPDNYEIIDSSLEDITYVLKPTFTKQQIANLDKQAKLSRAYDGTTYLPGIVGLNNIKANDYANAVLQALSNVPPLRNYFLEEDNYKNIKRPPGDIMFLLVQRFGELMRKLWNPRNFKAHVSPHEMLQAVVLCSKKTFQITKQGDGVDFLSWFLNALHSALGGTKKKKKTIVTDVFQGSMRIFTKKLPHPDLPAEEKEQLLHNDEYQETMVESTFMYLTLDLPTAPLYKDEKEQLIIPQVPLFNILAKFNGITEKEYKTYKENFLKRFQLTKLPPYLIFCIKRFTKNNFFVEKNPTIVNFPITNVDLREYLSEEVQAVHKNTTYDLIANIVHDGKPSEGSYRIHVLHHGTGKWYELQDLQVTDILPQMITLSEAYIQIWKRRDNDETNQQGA
Summary of the method: as §1

USP4 = target: T4, USP4 (UniProt Q13107)
T4 sequence (whole entry): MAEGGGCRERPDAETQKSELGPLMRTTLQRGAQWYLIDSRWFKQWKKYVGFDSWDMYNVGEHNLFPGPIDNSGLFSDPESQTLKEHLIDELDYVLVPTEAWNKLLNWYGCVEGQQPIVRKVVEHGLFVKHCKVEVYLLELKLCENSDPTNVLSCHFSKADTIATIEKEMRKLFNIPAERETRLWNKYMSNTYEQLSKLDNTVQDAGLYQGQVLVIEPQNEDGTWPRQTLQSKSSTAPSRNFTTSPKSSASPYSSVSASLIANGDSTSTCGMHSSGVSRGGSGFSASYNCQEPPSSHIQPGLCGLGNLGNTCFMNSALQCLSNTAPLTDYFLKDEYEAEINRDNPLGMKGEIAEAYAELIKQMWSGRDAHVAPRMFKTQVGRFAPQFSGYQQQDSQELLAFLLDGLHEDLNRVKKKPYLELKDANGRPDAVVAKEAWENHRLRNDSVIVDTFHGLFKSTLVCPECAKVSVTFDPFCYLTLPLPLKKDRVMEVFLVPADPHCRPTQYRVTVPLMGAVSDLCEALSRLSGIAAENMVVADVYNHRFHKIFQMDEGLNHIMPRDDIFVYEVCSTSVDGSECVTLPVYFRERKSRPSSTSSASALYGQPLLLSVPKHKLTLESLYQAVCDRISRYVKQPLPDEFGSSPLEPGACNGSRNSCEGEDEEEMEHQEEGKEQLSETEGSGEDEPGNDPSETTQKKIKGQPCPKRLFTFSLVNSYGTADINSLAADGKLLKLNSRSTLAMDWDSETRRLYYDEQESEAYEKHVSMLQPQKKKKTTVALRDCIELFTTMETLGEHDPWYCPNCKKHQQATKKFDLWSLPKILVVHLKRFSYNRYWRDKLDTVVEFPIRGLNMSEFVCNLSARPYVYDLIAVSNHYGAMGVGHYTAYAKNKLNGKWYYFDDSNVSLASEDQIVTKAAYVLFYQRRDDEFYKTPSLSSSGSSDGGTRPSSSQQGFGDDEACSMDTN
Summary of the method: as §1

Measured: log2 ratio of Biotin-Ahx-Ub-VS probe labelling

Cl.Cn1ncc2c1CC(NC(=O)CCl)CC2 (stereo not given)
inactive: USP34 0.0665 | USP36 -0.0622 | USP38 0.034 | USP39 -0.0219 | USP4 0.0879
